Bioassay records: PubChem BioAssay, National Center for Advancing Translational Sciences (NCATS)
ELG1 genotoxic = inducers of genotoxicity in HEK293T ELG1-luciferase cells; HEK293T ELG1-luciferase reporter, luminescence, 16 h; Potency, µM (highest dose often 46 µM), hits mostly activators; hit rate 1.3% among 330,000; further: nearly all actives have a fitted effect of over 60% in size
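After overnight (16 hr) compound treatment at 37 °C, ELG1-luciferase HEK293T cells were lysed with ONE-Glo; luminescence quantified 30 min later at room temperature.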
Rab9 promoter act = Rab9 promoter activation; Huh7 Rab9 promoter-luciferase reporter, luminescence, 24 h; AID 485297; hit rate 2.8% among 320,000; Potency, µM (top dose mostly 9.22 µM), usual class: activators; further: nearly all actives have a fitted effect of over 60% in size
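Luminescence read-out: Huh7 cells stably expressing Rab9-luciferase, treated 24 h with compound at 37 °C, then lysed with luciferase reagent for 10 min at ambient before reading.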
NPC1 promoter act = activators of NPC1 promoter; Huh7 NPC1 promoter luciferase reporter, 24 h; Potency, µM (titrated, usually from 9.22 µM), usual class: activators; hit rate 2.4% among 320,000; AID 485313; further: nearly all actives have a fitted effect of over 60% in size
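In 1536-well qHTS, Huh7 cells harboring an NPC1 promoter–luciferase construct received compound for 24 h; activation was quantified by luminescence following luciferase reagent addition.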
SMN2 splice up = increases expression of the SMN2 splice variant. Potency, µM (series often up to 46.1 µM), usual class: activators. HEK293 SMN2-luciferase splicing reporter, luminescence, 30-36 h. hit rate 2.8% among 210,000; further: nearly all actives have a fitted effect of over 55% in size
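HEK293 cells carry an SMN2 […]–luciferase reporter in which exon 7 inclusion puts luciferase in frame. Cells were plated 10-12 h before compound addition, then incubated 30-36 h at 37C. ONE-Glo luminescence was read; sodium butyrate at 4.5 mM final served as control.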
Luc counter = blocks Kinase-Glo luciferase, a counter-screen artifact | Q27757 | Kinase-Glo luciferase, ATP luminescence, 8 min | Potency, µM (top dose mostly 38.3 µM), usual class: inhibitors | hit rate 0.28% among 200,000 | AID 1379; further: nearly all actives have a fitted effect of over 60% in size
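Substrate mix (final 50 mM imidazole pH 7.2, 50 mM KCl, 7 mM MgCl2, 10 uM ATP, 0.01% Tween 20, 0.05% BSA) plus pin-tool compound, then Kinase-Glo detection mix; 8 min ambient, luminescence read.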
FLuc modulator = inhibits or activates purified firefly luciferase, miR-21 counter-screen; purified FLuc, Km substrates, luminescence inhibition; Potency, µM (series often up to 57.5 µM), actives largely listed as inhibitors; hit rate 6.9% among 360,000; AID 588342; further: nearly all actives have a fitted effect of over 55% in size
Target sequence (P08659 whole entry, looked up): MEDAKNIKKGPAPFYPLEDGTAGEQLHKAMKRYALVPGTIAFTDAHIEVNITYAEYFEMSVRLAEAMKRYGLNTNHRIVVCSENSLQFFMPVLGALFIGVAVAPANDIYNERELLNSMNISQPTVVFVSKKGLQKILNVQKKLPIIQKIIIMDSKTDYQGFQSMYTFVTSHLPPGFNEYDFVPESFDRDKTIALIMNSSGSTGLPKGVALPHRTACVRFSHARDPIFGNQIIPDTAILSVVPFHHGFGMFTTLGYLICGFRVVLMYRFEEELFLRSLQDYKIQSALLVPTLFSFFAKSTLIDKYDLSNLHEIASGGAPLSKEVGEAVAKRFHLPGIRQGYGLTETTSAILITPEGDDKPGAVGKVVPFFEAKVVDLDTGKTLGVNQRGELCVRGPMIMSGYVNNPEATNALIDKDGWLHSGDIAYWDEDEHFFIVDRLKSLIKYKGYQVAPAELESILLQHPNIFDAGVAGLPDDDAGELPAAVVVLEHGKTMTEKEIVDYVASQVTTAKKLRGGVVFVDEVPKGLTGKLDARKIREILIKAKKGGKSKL
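Purified P. pyralis luciferase (10nM final) with 10uM D-luciferin and 10uM ATP (Km levels) in 50mM Tris acetate pH 7.5, 10mM Mg acetate, 0.01% Tween-20, 0.05% BSA; qHTS 6-point titration, ~60 µM downward; luminescence read.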
Numbers stand for hits; . = inactive; ? = inconclusive; / = no result shown. An excerpt weighted towards active compounds, which were near 7.4% of everything screened. The call rests on the fitted dose curve; in most records, active means well fitted curve in the direction sought with a large enough effect; inconclusive means small, poorly fitted or top-dose-only effect, or another doubt; inactive means no such curve, though single readings can be large; an effect the other way counts as inactive or inconclusive.

SMILES	ELG1 genotoxic	Rab9 promoter act	NPC1 promoter act	SMN2 splice up	Luc counter	FLuc modulator
Cc1cc(S(=O)(=O)Nc2cc3c(cc2NCc2ccccc2)n(C)c(=O)n3C)ccc1F	/	/	/	10µM	/	23.9µM
CCOC(=O)C1(Cc2ccc(OC)cc2)CCN(C(=O)c2cc(C)nn2C)CC1	.	.	.	/	/	.
O=C(Nc1nccs1)c1sc2cc(Cl)ccc2c1Cl	.	4µM	3.5µM	?	.	2.7µM
COc1ccc(NC(=O)c2cccnc2)cc1	.	.	.	/	/	.
CCOc1ccc(C(=O)N/N=C/c2ccccc2[N+](=O)[O-])cc1	?	1.4µM	2.2µM	13µM	.	1.7µM
COc1ccc(NC(=O)c2cc3ccccc3o2)cc1	6.5µM	0.56µM	1.6µM	?	.	3.8µM
COc1ccc(OCC(=O)N2CCN(C(=O)c3ccc(OC)cc3)CC2)cc1	/	/	/	.	/	.
COCCn1c(C)cc(C2=NNC(=Nc3ccccc3F)SC2)c1C	?	.	?	.	.	0.54µM
Nc1ccc(-c2cc3ccccc3oc2=O)cc1	.	.	.	/	/	21µM
CC(C)(C)c1ccc(C(=O)Nc2cccnc2)cc1	2.3µM	4µM	2.8µM	/	/	2.7µM
Cc1ccc(/C=N/NC(=O)c2cc(C)oc2C)cc1	?	.	.	/	/	4.26µM
O=C1C2CCCCC2C(=O)N1c1ccc(S(=O)(=O)Nc2ncccn2)cc1 (configuration not stated)	.	.	.	/	/	.
COC(=O)C1C(=O)c2c([nH]c(C(=O)OCCOC(C)C)c2C)CC1C (configuration not stated)	?	?	.	.	.	13µM
Cc1[nH]c2ccccc2c1C(=O)/C=C/c1ccccc1Cl	?	3.2µM	3.2µM	11µM	.	8.5µM
O=C(NNC(=O)c1ccc2ccccc2n1)c1ccc(O)cc1	.	.	.	/	/	?
CC(C)Cc1cc(C(=O)NCc2cccnc2)no1	.	.	.	.	.	.
CC1(C)OC(=O)C(=Cc2ccc(-c3ccc(Cl)c(C(=O)O)c3)o2)C(=O)O1	.	.	.	.	.	15.1µM
C/C(=N\Nc1ccc(C(=O)O)cc1)c1ccc(Br)cc1	?	0.089µM	?	/	/	0.19µM
C/C=C/C=C\C(=O)Nc1cccc(C2=NOC3(C2)C[C@@H](C(N)=O)N(C(=O)c2cc([N+](=O)[O-])cc([N+](=O)[O-])c2)C3)c1 (some centres not stated)	.	.	.	/	/	3µM
C/C(=N\NC(=O)c1c(Br)c(C)nn1C)c1cccc(NC(=O)C2CCC2)c1	.	.	.	.	.	19µM
COc1ccc(O)c(/C=N/NC(=S)Nc2cccc(S(=O)(=O)N(C)C)c2)c1	.	.	.	.	.	11µM
CC(C)CCOc1ccc(C2(C)NC(=O)NC2=O)cc1 (configuration not stated)	.	.	.	/	/	.
CC12CCC(=O)N1C(C(=O)Nc1cc(Cl)ccc1N1CCOCC1)CS2 (configuration not stated)	.	.	.	/	/	.
CCN1CCN(S(=O)(=O)c2ccc(Cl)c(C(=O)NCCc3ccccc3)c2)CC1	16µM	?	?	/	/	?
COC(=O)c1cnc(Oc2ccc(NC(=O)NC(=O)c3ccccc3Cl)cc2)cc1C(F)(F)F	.	.	.	/	/	.
SMILES	ELG1 genotoxic	Rab9 promoter act	NPC1 promoter act	SMN2 splice up	Luc counter	FLuc modulator
CC(C)(C)NC(=O)CCSc1nc(-c2ccc3c(c2)OCO3)cc(C(F)(F)F)n1	/	/	/	.	/	.
COc1cccc(C=Nc2ccccc2C#N)c1O	.	.	.	?	?	2.7µM
Cc1ccc(NC(=O)c2cccc(F)c2)cc1S(=O)(=O)N1CCCCCC1	.	.	.	.	.	.
COc1ccc(CCC(=O)OCc2csc(CC(=O)Nc3ccccc3C)n2)cc1	.	.	.	/	/	.
O=C(Nc1cccc(NC(=O)c2ccco2)c1)c1cccc(Br)c1	.	.	.	/	/	?
O=C(/C=C\Nc1ccc(Cl)cn1)c1ccc(Br)cc1	?	2.5µM	2µM	11µM	.	?
O=C1/C(=C/c2cccs2)SC(=S)N1CCCC(=O)N(CCO)c1ccccc1	.	.	.	/	/	.
BrC(=C\c1ccccc1)/C=N/Nc1ccc2nncn2n1	.	.	.	/	/	13µM
O=C(O)c1ccc(-n2cc(C(=O)c3ccccc3O)cn2)cc1	.	.	.	/	/	15µM
O=C(Nc1ccc2c(c1)CCCN2C(=O)c1cccs1)c1ccccc1C(F)(F)F	/	/	/	/	/	.
Cc1nc2ccccn2c1C(=O)N/N=C/c1cc(C)n(-c2ccc(Br)cc2)c1C	.	.	.	.	.	12µM
O=C(NCCc1cccs1)c1ccc(Cl)c(Cl)c1	?	2.2µM	3.2µM	/	.	11µM
COc1cccc(C(=O)O/N=C(\N)c2ccccn2)c1OC	1.8µM	0.71µM	?	/	/	0.95µM
O=C(CN(c1ccccc1)S(=O)(=O)c1ccccc1[N+](=O)[O-])Nc1cccnc1	.	.	.	/	/	.
CC(=O)c1ccc(NC(=S)NC2CCCC(C)C2C)cc1 (configuration not stated)	.	.	.	.	.	?
CCN(CC)S(=O)(=O)c1cc(NC(=O)CSc2nnc(-c3cccs3)o2)ccc1C	.	.	.	.	.	.
Nc1nc2c(s1)CCc1c-2cnn1-c1ccccc1	.	?	0.79µM	11µM	.	6.7µM
COc1cccc2c1OCC(C(=O)Nc1nccs1)=C2	?	2µM	2.24µM	/	/	5.36µM
CN1CCN(c2ccc(-c3cccc(NC(=O)COc4ccc(Cl)cc4)c3)nn2)CC1	2.1µM	2µM	2.8µM	/	/	1.1µM
CCN(CC)S(=O)(=O)c1cccc(C(=O)NNC(=O)c2ccc3[nH]c(=O)c(=O)[nH]c3c2)c1	.	.	.	/	/	.
Cc1ccc(OCc2cc(C(=O)N3CCC(Oc4cccnc4)CC3)no2)cc1C	.	.	.	/	/	.
COc1ccc(Cl)cc1C(=O)Nc1ccc2oc(-c3ccc(C(C)(C)C)cc3)nc2c1	/	/	/	.	/	9.5µM
O=C(CN1CCCc2ccccc21)N/N=C/c1ccccc1	.	.	.	.	.	.
O=C(Nc1ccc2oc(=O)ccc2c1)c1ccc2ccccc2c1	.	?	?	/	/	9.5µM
Cc1ccc(NC(=O)Cc2ccccc2)cc1S(=O)(=O)N1CCOCC1	.	/	/	/	/	/
SMILES	ELG1 genotoxic	Rab9 promoter act	NPC1 promoter act	SMN2 splice up	Luc counter	FLuc modulator
Cn1c(SCC(=O)c2ccccc2)nnc1-c1cccs1	?	2.8µM	3.2µM	/	/	12µM
Cc1cccc(NC2SC(=O)NC2=O)c1 (configuration not stated)	.	.	.	.	.	.
Cc1c(CC(=O)NCC(=O)O)c(=O)oc2cc3occ(-c4ccccc4)c3cc12	.	.	.	/	/	24µM
COc1ccc(OC)c(CNC(=O)C2COc3ccccc3C2)c1 (configuration not stated)	/	/	/	/	/	.
Cc1cccc(-c2nc(CCNC(=O)c3ccco3)cs2)c1	/	/	/	/	/	.
O=C(NCCSc1ccccc1)c1ccccc1Cl	13µM	3.2µM	2.5µM	11µM	.	7.6µM
O=C(COc1ccccc1Cl)N1CCN(c2ccccn2)CC1	.	.	.	/	/	.
CC(Oc1ccc(Br)cc1)C(=O)Nc1nnc(C2CC2)s1 (configuration not stated)	.	.	.	/	/	.
